# GCN5L2 inh: inhibitors of human GCN5L2 histone acetyltransferase. Q92830. GCN5L2 HAT assay, ThioGlo1 CoA-SH fluorescence. Potency, µM (highest dose often 58.9 µM), without a hit: at the highest dose activity change, negative = inhibition, hits mostly inhibitors. 390,000 compounds, 0.21% hits; further: on the % scale 0 is the no-effect control and ±100 the full control effect
# Target sequence (Q92830 whole entry, looked up): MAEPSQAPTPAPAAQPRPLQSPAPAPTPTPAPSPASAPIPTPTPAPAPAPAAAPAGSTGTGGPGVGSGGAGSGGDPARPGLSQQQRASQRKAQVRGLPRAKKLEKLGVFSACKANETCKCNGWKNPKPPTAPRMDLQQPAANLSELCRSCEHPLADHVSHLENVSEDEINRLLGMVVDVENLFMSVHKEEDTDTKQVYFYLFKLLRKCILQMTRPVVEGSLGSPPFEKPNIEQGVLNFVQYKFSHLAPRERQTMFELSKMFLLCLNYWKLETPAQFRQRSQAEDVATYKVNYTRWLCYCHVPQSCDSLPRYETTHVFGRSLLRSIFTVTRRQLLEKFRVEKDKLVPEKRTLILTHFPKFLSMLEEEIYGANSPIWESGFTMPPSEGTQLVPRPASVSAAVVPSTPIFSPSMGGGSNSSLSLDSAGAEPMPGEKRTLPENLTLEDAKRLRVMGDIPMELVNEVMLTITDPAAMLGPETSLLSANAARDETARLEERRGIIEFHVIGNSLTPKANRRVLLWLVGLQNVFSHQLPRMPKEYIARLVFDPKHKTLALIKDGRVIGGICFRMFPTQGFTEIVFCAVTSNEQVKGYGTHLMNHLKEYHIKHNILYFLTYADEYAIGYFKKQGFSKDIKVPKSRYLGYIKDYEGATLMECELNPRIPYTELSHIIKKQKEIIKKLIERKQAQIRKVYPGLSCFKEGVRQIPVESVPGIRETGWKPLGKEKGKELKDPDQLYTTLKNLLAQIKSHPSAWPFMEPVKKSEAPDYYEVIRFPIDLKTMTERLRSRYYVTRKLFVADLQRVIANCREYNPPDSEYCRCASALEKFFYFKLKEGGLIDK
#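 Free CoA generated was detected with ThioGlo1 (50uM) fluorescence at Ex340nm/Em540nm, read immediately and after 20 min at room temperature. Enzyme, 20 nM in HEPES pH 7.5 buffer, saw compounds 15 min before adding 75uM H3(1-25) peptide and 70uM acetyl-CoA.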
# PLK1 PBD inh: PLK1 (human) polo-box domain binding inhibition; 360,000 compounds, 2.8% hits; P53350; Plk1 PBD binding of FITC phosphopeptide, fluorescence polarization; Potency, µM, without a hit: max response, negative = inhibition, usual class: inhibitors; further: series mostly up to about 57 µM; on the % scale 0 is the no-effect control and ±100 the full control effect; nearly all actives have a fitted effect of over 65% in size
# VDR inh: blocks the human vitamin D receptor. Potency, µM, inactives show max response, negative = inhibition, hits mostly inhibitors. P11473. 400,000 compounds, 0.93% hits. VDR-SRC2-3 peptide fluorescence polarization, 2 h; further: on the % scale 0 is the no-effect control and ±100 the full control effect
#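 VDR–SRC2-3 interaction, FP format. Cmpds 23 nl via pintool, brief spin, 2 h ambient incubation.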
# PTAP TSG101 blk: blocks PTAP/TSG101 interaction to inhibit HIV-1 budding; Fluorescence polarization, FITC-PTAP peptide / Tsg101 binding; Potency, µM (top dose mostly 115 µM), inactives show at the highest dose activity change, negative = inhibition, most hits filed as inhibitors; 340,000 tested, under 10 active; active means well fitted inhibition curve with a large enough effect in the main read-out, with a control signal flat, not every such curve was filed as active; inconclusive means small, poorly fitted or top-dose-only effect, or effect the other way, or a change in a side signal; inactive means no such curve, though single readings can be large or run the other way; further: % of control where 0% means no effect
#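 Fluorescence polarization binding of Tsg101 binding domain (10 uM final) to FITC-labeled PTAP peptide (50 nM final) in HEPES pH 7.5 buffer with NaCl, Tween 20, EDTA, TCEP. Compounds added before peptide; binding 20 min at RT.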
# USP1 inh: blocks the human USP1/UAF1 deubiquitinase complex. 390,000 compounds, 0.23% hits. AID 743255. recombinant USP1/UAF1, Ub-Rhodamine cleavage fluorescence. O94782. Potency, µM (top dose mostly 57.1 µM), without a hit: at the top dose activity change, negative = inhibition, hits mostly inhibitors; further: on the % scale 0 is the no-effect control and ±100 the full control effect; nearly all actives have a fitted effect of over 60% in size
#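 USP1/UAF1 complex at 1 nM was preincubated with compound for 15 min at room temperature, then Ub-Rho substrate (150nM final) was added. Fluorescence (480/540 nm) was read kinetically, 6 reads every 60 seconds.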
# TbPYK confirm: confirmation of Trypanosoma brucei pyruvate kinase inhibitors; shares compounds with PLK1 PBD inh; recombinant TbPYK, Kinase-Glo ATP luminescence; Potency, µM (series often up to 76.9 µM), for inactives: at the top dose activity change, negative = inhibition, hits mostly inhibitors; 890 compounds, 67% hits; further: on the % scale 0 is the no-effect control and ±100 the full control effect; nearly all actives have a fitted effect of over 70% in size
# TbPYK orthogonal: orthogonal confirmation of Trypanosoma brucei pyruvate kinase inhibitors. 890 compounds, 62% hits. recombinant TbPYK, ADP-Glo luminescence, 60 min. shares compounds with PLK1 PBD inh. Potency, µM (titrated, usually from 76.9 µM), inactives show top-dose activity change, negative = inhibition, most hits filed as inhibitors; further: on the % scale 0 is the no-effect control and ±100 the full control effect; nearly all actives have a fitted effect of over 75% in size
# Active calls of the source: *; u = inconclusive; x = no result shown; [ ] = dose if it differs, or a comment. An excerpt weighted towards active compounds, which were near 3% of everything screened. Unless noted, the call rests on the fitted dose curve; in most records, active means well fitted curve in the direction sought with a large enough effect; inconclusive means small, poorly fitted or top-dose-only effect, or another doubt; inactive means no such curve, though single readings can be large; an effect the other way counts as inactive or inconclusive. Potency means the concentration at half of the fitted maximal effect.
SMILES,GCN5L2 inh,PLK1 PBD inh,VDR inh,PTAP TSG101 blk,USP1 inh,TbPYK confirm,TbPYK orthogonal
Cc1ccc(CN(C)C(=O)c2ccccc2Oc2ccccc2)o1,-7.5%,-26.1%,u,-5.0%,-7.4%,20µM*,25.1µM*
O=C(CSc1ccc2ccccc2c1)NCCc1ccc(O)c(O)c1,-3.9%,-13.4%,-7.4%,0.5%,-16.3%,7.08µM*,15.8µM*
O=C(CCCC(=O)NCc1ccccc1)NCc1ccccc1,0.7%,-1.9%,-6.7%,-4.1%,-15.5%,x,x
O=C1C(c2cc(=O)c3ccccc3[nH]2)=C(O)c2ccccc21,-21.5%,-4.0%,-4.2%,-5.9%,-22.2%,2.82µM*,7.08µM*
COc1cc(/C=C2\C(=N)N3N=C(S(C)(=O)=O)SC3=NC2=O)ccc1OCCOc1ccc(C)cc1,4.2%,u,8.0%,-14.4%,-28.0%,x,x
COc1cccc(-c2ccc3c(N)c(C(=O)c4ccc(Cl)cc4)sc3n2)c1,-9.7%,x,-11.1%,x,-24.1%,x,x
CCOc1ccccc1CN1CCNC(=O)C1CC(=O)NC1CCCCC1 (stereo unspecified),2.2%,-11.1%,-7.9%,-5.7%,-8.8%,x,x
COc1cccc(N2CCN(C(=O)c3cc4c(=O)n(Cc5ccco5)ccc4nc3C)CC2)c1,-22.3%,x,-2.7%,x,-2.5%,x,x
Cc1cc(C)c2nc(-c3ccccn3)cc(C(=O)NCc3ccc(S(N)(=O)=O)cc3)c2c1,-5.8%,-2.5%,1.3%,8.2%,1.1%,x,x
CC(=O)NC1=NC(=O)/C(=C/c2cn(C(C)=O)nc2-c2ccccc2)S1,-22.9%,9.47µM*,u,-1.6%,-14.2%,u,u
Nc1ccc(-n2nnnc2CN2CCOCC2)cc1,-0.1%,-11.3%,19.2%,-0.1%,-10.1%,x,x
COC(=O)C1C(=O)N2CCCSC2=C(C#N)C1c1cccs1 (stereo unspecified),-6.2%,-2.3%,-6.1%,-6.1%,-6.0%,x,x
Cc1cc(C)c(C#N)c(SC2CCCCC2=O)n1 (stereo unspecified),-3.1%,-13.5%,-0.7%,-7.1%,4.2%,14.1µM*,17.8µM*
O=C1NN(c2ccccc2)C(=O)/C1=C/c1ccc(-c2ccc(Cl)c(C(=O)O)c2)o1,-26.3%,u,u,-3.4%,-21.9%,x,x
COC(CNC(=O)c1ccc2nc(-c3ccccc3)c(-c3ccccc3)nc2c1)OC,-1.8%,u,-11.2%,-5.4%,-9.4%,x,x
COc1ccccc1C1C(C(=O)Nc2ccccc2)=C(C)Nc2nc(-c3ccccc3)nn21 (stereo unspecified),2.7%,x,-14.9%,x,-21.3%,x,x
COCCCn1c(SCC(=O)NC2CCCCC2)nc2ccccc2c1=O,-0.3%,-7.6%,-2.4%,0.3%,-13.0%,x,x
CC(=O)Nc1cccc(-c2nnc(SCC(=O)c3cc([N+](=O)[O-])ccc3Br)o2)c1,-11.7%,x,-16.0%,x,12.2%,x,x
COc1ccc(OC)c(-n2c(=S)[nH]c3c(sc(=S)n3-c3ccccc3)c2=O)c1,-13.5%,-6.8%,32.1%,1.0%,-17.1%,15.8µM*,15.8µM*
Cc1ccccc1CS(=O)(=O)c1cn(CC(=O)N2CCOCC2)c2ccccc12,-13.7%,-5.9%,-21.7%,-1.4%,-18.4%,x,x
CC1COCC(C)N1C1=C(Cl)C(=O)c2ccccc2C1=O (stereo unspecified),x,13.4µM*,u,-5.9%,-14.8%,u,u
CCOC(=O)C(=Cc1cc(=O)c(OC)co1)C(=O)OCC,-0.5%,23.8µM*,39.8µM*,-0.8%,-16.1%,28.2µM*,u
COc1ccc(S(=O)(=O)c2c(N)n(Cc3ccco3)c3nc4ccccc4nc23)cc1,-15.5%,u,11.4%,-10.0%,-17.3%,x,x
O=C1C=CC(c2c[nH]c3ccccc23)CC1 (stereo unspecified),x,-21.9%,x,x,x,x,x
CCn1c(C)cc(C(=O)COC(=O)c2ccccc2[N+](=O)[O-])c1C,-3.1%,2.9%,-15.6%,-0.3%,-17.6%,u,3.1%
SMILES,GCN5L2 inh,PLK1 PBD inh,VDR inh,PTAP TSG101 blk,USP1 inh,TbPYK confirm,TbPYK orthogonal
Cc1ccc(S(=O)(=O)NNC(=S)Nc2ccc(Cl)cc2)cc1,-4.8%,-0.2%,-2.6%,0.8%,-8.6%,x,x
Cc1[nH]cnc1C(=O)N/N=C/c1c(Cl)cccc1Cl,-4.2%,1.2%,-16.4%,-2.6%,-22.4%,20µM*,12.3%
Cc1ccc(/C=C/C(=O)NCCc2ccccc2)o1,-3.7%,26.7µM*,70.8µM*,-0.7%,-15.1%,u,u
Cc1ccc(-c2noc(CNC(=O)c3ccc(C)c(Cl)c3)n2)cc1,-10.5%,x,14.7%,x,-9.2%,x,x
COc1ccc(C(=O)NCC23C=CC(O2)C2C(=O)N(Cc4ccccc4)C(=O)C23)cc1 (stereo unspecified),-8.2%,-2.5%,2.1%,-5.2%,-24.7%,x,x
COc1cc(/C=C/c2sc3ccccc3[n+]2CCCS(=O)(=O)[O-])ccc1O,-3.0%,36.5%,-15.7%,u,25.1µM*,15.8µM*,2.6%
Oc1ccccc1C1C=C(c2ccc3c(c2)OCO3)NC(c2ccc(Br)cc2)N1 (stereo unspecified),x,x,-27.2%,x,x,x,x
O=Cc1cn(-c2ccccc2)nc1-c1ccc(F)cc1,-2.3%,-0.3%,-2.7%,-7.6%,-16.3%,x,x
CCOCCCNC1=C(Cl)C(=O)c2ccccc2C1=O,-21.7%,21.2µM*,u,-5.0%,u,u,u
COC(=O)c1sc(NC(=O)c2ccco2)nc1C,-3.6%,-4.2%,-3.0%,-2.0%,-28.6%,x,x
CC1(Oc2cccc(F)c2)CCN(Cc2ccc(-c3ccccc3)o2)C1 (stereo unspecified),x,-6.4%,x,x,x,x,x
CCCn1c(SCC(=O)c2cc(OC)ccc2OC)nnc1C(C)C,2.9%,u,-16.4%,-4.8%,-5.1%,15.8µM*,15.8µM*
Cc1cccc(C2=N[C@@H](Cc3ccccc3)CO2)c1,12.0%[88.6 µM],x,-0.6%,x,x,x,x
O=C(Cn1cc(S(=O)(=O)Cc2ccc([N+](=O)[O-])cc2)c2ccccc21)N1CCOCC1,-29.9%,-22.2%,4.6%,1.2%,-21.3%,15.8µM*,25.1µM*
CN(C)c1ncc2nc(-c3ccc(F)cc3)c(=O)n(C[C@H]3CCCO3)c2n1,-13.6%,x,1.2%,x,x,x,x
O=C(N/N=C/c1ccc(N2CCOCC2)o1)c1cccc(C(F)(F)F)c1,-7.1%,-7.5%,25.1µM*,2.7%,-14.2%,u,35.5µM*
COC(=O)c1cn(C(=O)c2ccc(C)c(C)c2)c2ccccc12,-5.7%,6.3%,17.1%,2.2%,-1.8%,x,x
Cc1ccc([C@@H]2CC(=O)[C@@H]3CN(S(=O)(=O)c4ccc(C)cc4)[C@H](c4ccccc4)C[C@@H]3N2S(=O)(=O)c2ccc(C)cc2)cc1,x,0.0%,x,x,x,x,x
S=C(NCc1ccc(Cl)cc1)NCc1ccco1,1.1%,-29.1%,-0.2%,-2.9%,-17.6%,x,x

# Source: PubChem BioAssay
